Source: PubChem (National Center for Advancing Translational Sciences (NCATS))
An excerpt weighted towards active compounds, which were near 7.2% of everything screened.
HCV inh = HCV inhibition; hit rate 3.4% among 340,000; AID 651820; Huh7.5.1 HCVcc-Cre infection, luciferase reporter, 44 h; Potency, µM (doses to about 41.8 µM), usual class: inhibitors
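Luciferase read-out (15 sec integration) after a 15 min room-temperature substrate step quantifies HCVcc-Cre infection. Cells, 1,000 per well, had compound added 4 h post-plating, then virus at ~0.5 moi, and were cultured 44 h.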
RE007 growth inh = less growth of the S. pombe RE007 Vpr strain; S. pombe RE007 Vpr strain, BacTiter-Glo ATP luminescence, 24 h; Potency, µM (titrated, usually from 92.2 µM), usual class: inhibitors; hit rate 0.21% among 360,000; active = well fitted falling curve with a large enough effect; inconclusive = small, poorly fitted or top-dose-only effect; inactive = no such curve, though single readings can be large or run the other way; note: nearly all actives have a fitted effect of over 50% in size
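Fission yeast strain RE007, carrying one chromosomally integrated HIV-1 vpr copy, was seeded at OD 0.01 in PMG+AL medium with 23 nL pinned compound. After 24 h at 30 °C and 99% humidity, viability was read by BacTiter-Glo luminescence.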
MARV entry inh = blocks Marburg virus binding to or entry into cells | hit rate 1.8% among 300,000 | Marburg virus pseudotyped entry inhibition, cell reporter | Potency, µM (series often up to 37.8 µM), actives largely listed as inhibitors; calls by dose curve; tested in HEK293 cells
Sm TGR block = blocks Schistosoma mansoni thioredoxin glutathione reductase; purified TGR, DTNB reduction, TNB absorbance 405 nm; hit rate 3% among 360,000; Q962Y6; Potency, µM (titrated, usually from 114 µM), usual class: inhibitors; note: nearly all actives have a fitted effect of over 60% in size
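TGR 20 nM + NADPH 100 uM (dispensed conc.), cpd preinc 15 min RT; start with NADPH (500 uM addition) then DTNB (15 mM addition). Kinetic TNB absorbance, 405 nm filter. Four-parameter Hill fit across titration.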
Lassa entry inh = Lassa virus entry inhibition; Potency, µM (highest dose often 37.9 µM), actives largely listed as inhibitors; Lassa virus pseudotype entry inhibition, cell reporter; hit rate 1.2% among 300,000; calls by dose curve; tested in HEK293 cells; note: nearly all actives have a fitted effect of over 50% in size
FMDV antiviral = foot and mouth disease virus antiviral activity; Potency, µM (series often up to 57.9 µM), hits mostly inhibitors; FMDV antiviral cell-based qHTS; hit rate 1.2% among 410,000; calls by dose curve; tested in HEK293T cells; note: read-out not given here; nearly all actives have a fitted effect of over 45% in size
A number is an active result; 0 = inactive; ? = inconclusive; - = no result shown; [ ] = remark or other dose. Unless noted, calls come from the whole dose curve; as a rule, active = well fitted curve in the direction sought with a large enough effect; inconclusive = small, poorly fitted or top-dose-only effect, or another doubt; inactive = no such curve, though single readings can be large; an effect the other way counts as inactive or inconclusive.

SMILES	HCV inh	RE007 growth inh	MARV entry inh	Sm TGR block	Lassa entry inh	FMDV antiviral
Cc1cccc(CCNC(=O)c2cc(S(=O)(=O)N3CCCC3)cn2C)c1	8.9µM	0	-	0	-	0
O=C(c1cnc(Cl)c(Cl)c1)N1CCN(S(=O)(=O)c2ccc3ccccc3c2)CC1	11µM	0	?	0	0	?
COc1ccc(C(=O)N2CCCCC2CCN2CCCCC2)cc1 (stereo unspecified)	-	-	0	0	0	0
COc1ccc(CC(=O)Nc2cc(-c3cn4cccnc4n3)ccc2C)cc1OC	-	-	-	0	0	?
CCc1ccc(-c2nc(CN3CCC(C(=O)N4CCN(c5ccccn5)CC4)CC3)c(C)o2)cc1	11.2µM	0[3.69 µM]	?	0	?	25.1µM
Cc1nc2nc(NC(=O)c3ccc(Cl)cc3)[nH]n2c(=O)c1Cc1ccccc1	-	-	0	0	0	0
O=C(Nc1ccc(F)cc1F)c1cc(-c2ccco2)nc2ccccc12	0	0	0	11.2µM	0	0
CCOC(=O)c1ccc(Nc2nc3ccccc3n3c(C)nnc23)cc1	-	-	-	0	0	0
CCC(=O)c1ccc(OCC(O)Cn2c(C)nc3ccccc32)cc1 (stereo unspecified)	?	0	6.31µM	0	?	?
COc1cc2c(cc1NC(=O)CC1SC(N3CCCC3)=NC1=O)oc1ccccc12 (stereo unspecified)	11.2µM	0	?	0	0	?
Cn1cnc(C(=O)N2CCN(C(=O)OC(C)(C)C)CC2)c1C(=O)N1CCN(C(=O)OC(C)(C)C)CC1	0	0	-	22.4µM	-	0
C=CCOC(=O)C1=C(C)NC(SCC(N)=O)=C(C#N)C1c1ccc(C)cc1 (stereo unspecified)	0	0	-	0	-	0
COc1ccc(C2=NN(c3nc(-c4ccccc4)c(CC(=O)O)s3)C(c3ccco3)C2)cc1 (stereo unspecified)	?	0	?	20µM	?	0
Nc1nc(SCc2ccccc2[N+](=O)[O-])c2ncn(Cc3ccccc3)c2n1	11.2µM	0	?	-	0	0
COc1ccc(NC(=O)N2CCCC3(CCN(C(=O)c4cccc(F)c4)CC3)C2)cc1	-	-	-	-	-	0
Cc1c(C)n(CCN(C)C)c2ncnc(NCc3ccccc3)c12	0	0	0	0	0	0
C=CC[n+]1c(-c2ccc(Cl)cc2Cl)csc1Nc1ccc(NC(C)=O)cc1	?	0	3.2µM	0	2.8µM	0
c1ccc(-n2nnnc2Cc2nnnn2-c2ccccc2)cc1	0	0	0	0	0	0
CCOc1ccccc1NC(=O)CSc1nnc(-c2ccccn2)n1Cc1ccco1	?	0	0	?	0	0
CN(C(=O)CSc1cn(CC(=O)N2CCCCC2)c2ccccc12)c1ccccc1	-	-	-	0	0	0
O=C(C1COc2cc(S(=O)(=O)Nc3ccc(Cl)cc3)ccc2O1)N1CCCC1 (stereo unspecified)	-	-	-	0	?	0
COc1ccc(NC(=O)CSc2nncc3ccccc23)cc1	0	0	-	0	-	0
CCOc1ccc(CCNC(=O)Cn2c(-c3nonc3N)nc3ccccc32)cc1OCC	14µM	0	0	0	0	?
O=S(=O)(Nc1cccc(-c2cn3cccnc3n2)c1)c1ccccc1	0	0	0	0	0	0
CC1(OC(=O)CCc2ccccc2)C(=O)C=C2C=C(c3ccc(C#N)cc3)N(Cc3ccco3)C=C2C1=O (stereo unspecified)	0	0	-	35µM	-	0
SMILES	HCV inh	RE007 growth inh	MARV entry inh	Sm TGR block	Lassa entry inh	FMDV antiviral
CN1CCCN(CC(O)COCc2cccs2)CC1 (stereo unspecified)	0	0	0	50.1µM	0	0
CCc1ccc(CCC(=O)Nc2nccs2)o1	0	0	0	32µM	0	0
O=C(NCc1ccco1)c1ccc2c(c1)N(Cc1ccc(F)cc1)C(=O)c1ccccc1S2(=O)=O	-	-	?	0	?	0
COc1ccc(-c2n[nH]c(C)c2-c2cnn(-c3ccccc3)c2)c(O)c1	0	0	?	0	0	0
CCc1nnc(NC(=O)c2nc(S(=O)(=O)Cc3ccccc3)ncc2Cl)s1	?	0	?	31.6µM	?	0
c1ccc(-c2nc(-c3ccccn3)no2)cc1	0	?	?	0	?	13µM
Cc1cc(=O)n2[nH]c(-c3ccc(C(C)(C)C)cc3)cc2n1	10µM	0	?	0	?	0
CCCCCn1ccc(=N)cc1	6.31µM	0	0	0	0	0
Cc1ccc(Cl)cc1NC(=O)CSc1nc2c(c(=O)[nH]1)CN(Cc1ccccc1)CC2	-	-	0	0	0	0
COC(=O)N[C@@H](c1ccco1)C(C(C)=O)C(=O)OC (stereo partly specified)	-	-	0	-	?	-
CCN(CC)Cc1cc(C(C)=O)ccc1OCC(C)C	0	0	0	17.8µM	0	0
CCN(CC)CCN1C(=O)C(O)=C(C(=O)c2ccco2)C1c1ccccn1 (stereo unspecified)	0	0	0	45µM	?	0
S=C(Nc1ccccc1)Nc1ccc(Br)cc1	0	0	-	?	-	0
Cc1ccc(CCC(=O)Nc2nccs2)o1	0	0	0	45µM	0	-
Oc1ccc(Br)cc1-c1cc(-c2ccccc2Cl)[nH]n1	7.9µM	0	-	0	-	0
CN1CCc2c(sc3c2C(=O)NC(c2ccccn2)N3)C1 (stereo unspecified)	0	0	0	40µM	0	0
CC(C)C(=O)N1CCCC1(C)C(=O)Nc1ccccc1 (stereo unspecified)	-	0	-	-	-	0
COc1cc(/C=C/C(=O)OCC(=O)Nc2ccc([N+](=O)[O-])cc2)ccc1O	0	0	-	0	-	0
CCn1cc(C(=O)N2CCN(c3ccc(C)cc3)C(C)C2)c(=O)c2cc(S(=O)(=O)N3CCCC3)ccc21 (stereo unspecified)	-	-	0	0	0	0
CCCc1nc(SCC(=O)N2c3ccccc3CC2C)c2c(C)c(C)sc2n1 (stereo unspecified)	?	0	9.2µM	0	?	-
CCOc1ccc(/C=N/NC(=O)c2[nH]ncc2Br)c(O)c1	22.4µM	?	6.51µM	-	1.83µM	0
COC(=O)N1C(c2ccccc2)=Cc2ccccc2C1CC(C)=O (stereo unspecified)	-	-	0	-	-	-
CCN=C1S/C(=C\c2cn(C(C)=O)nc2-c2ccccc2)C(=O)N1CC	10µM	0	?	0	?	0
CCN(CC)c1ccc(C2Nc3cccc4cccc(c34)N2)cc1	0	0	0	0	0	0
COc1ccc(C(=O)NC2CCCc3c2cnn3-c2cccc(C)c2C)o1 (stereo unspecified)	?	0	-	0	-	0
CCn1c(N2CCN(S(=O)(=O)c3ccc(OC)cc3)CC2)nc2ccccc21	10µM	0	?	0	8.9µM	?
